Data on 43 molecules can be found in article PMC4336329 (PLoS ONE, 2015).

Structures are written as SMILES. The whole screen tested about 310,000 compounds, of which about 14,000 (4.5%) showed an effect of 50% or more. The effect is printed as a negative number. This excerpt belongs to a sample that is enriched for strong results.
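Further: peak tail current of the secondary pulse compared with the same well before compound.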

For the test, the target named is human ether-à-go-go-related gene (hERG) potassium channel (human, UniProt Q12809). As to the kind of experiment: primary screen, population patch clamp on CHO cells stably expressing hERG; higher = less effect of the substance.
Sequence of human ether-à-go-go-related gene (hERG) potassium channel (Q12809 whole entry, looked up): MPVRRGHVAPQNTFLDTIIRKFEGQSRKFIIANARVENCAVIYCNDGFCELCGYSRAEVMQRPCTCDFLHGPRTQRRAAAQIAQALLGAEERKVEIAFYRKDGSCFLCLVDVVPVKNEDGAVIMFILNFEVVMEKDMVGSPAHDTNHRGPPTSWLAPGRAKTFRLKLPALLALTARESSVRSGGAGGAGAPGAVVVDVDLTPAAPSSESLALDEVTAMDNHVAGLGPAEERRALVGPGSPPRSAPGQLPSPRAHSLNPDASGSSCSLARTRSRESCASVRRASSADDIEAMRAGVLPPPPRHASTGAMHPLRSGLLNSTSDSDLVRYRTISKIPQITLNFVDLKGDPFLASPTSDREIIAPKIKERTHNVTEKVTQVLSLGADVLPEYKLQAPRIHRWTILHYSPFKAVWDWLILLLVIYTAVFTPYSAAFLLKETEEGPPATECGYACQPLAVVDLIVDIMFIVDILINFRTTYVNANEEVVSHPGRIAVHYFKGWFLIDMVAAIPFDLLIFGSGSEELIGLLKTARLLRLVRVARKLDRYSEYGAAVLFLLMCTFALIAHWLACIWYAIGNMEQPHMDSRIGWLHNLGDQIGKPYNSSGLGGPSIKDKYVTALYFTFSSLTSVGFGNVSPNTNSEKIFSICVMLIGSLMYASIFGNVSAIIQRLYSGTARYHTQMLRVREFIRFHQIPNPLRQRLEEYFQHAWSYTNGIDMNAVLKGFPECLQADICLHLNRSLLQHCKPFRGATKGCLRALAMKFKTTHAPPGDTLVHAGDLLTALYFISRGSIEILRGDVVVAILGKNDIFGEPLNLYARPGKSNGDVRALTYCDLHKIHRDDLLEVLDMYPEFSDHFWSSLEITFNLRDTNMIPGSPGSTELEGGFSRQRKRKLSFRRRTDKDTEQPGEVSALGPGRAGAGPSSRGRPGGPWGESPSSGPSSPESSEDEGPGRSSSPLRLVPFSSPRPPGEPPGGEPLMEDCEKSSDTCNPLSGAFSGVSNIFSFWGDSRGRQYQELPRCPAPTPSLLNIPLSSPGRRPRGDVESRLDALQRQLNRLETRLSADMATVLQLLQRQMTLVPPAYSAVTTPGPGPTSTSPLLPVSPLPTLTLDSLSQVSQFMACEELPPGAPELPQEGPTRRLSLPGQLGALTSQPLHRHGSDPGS
On to `Cc1sc2nc(CN3CCOCC3)nc(N3CCN(S(=O)(=O)c4ccccc4)CC3)c2c1C`, for which the “hERG current change (%, negative = inhibition) at 10uM” value stood at -41.6%.

As for `N#CC(c1cccc(C(F)(F)F)c1)(c1ncc(C(F)(F)F)cc1Cl)N1CCOCC1` (stereo not shown), the “hERG current change (%, negative = inhibition) at 10uM” value was 4.46%.

As for `CCn1c2ccc(C)cc2c2nnc(SCCN3CCOCC3)nc21`, the “hERG current change (%, negative = inhibition) at 10uM” value is reported as -13.8%.

`Cl.Clc1ccccc1CSc1nnc([C@@H]2CCCN2)o1`: the “hERG current change (%, negative = inhibition) at 10uM” value is 15.1%.

For `O=C(CCCn1c(SCc2cc(=O)n3ccccc3n2)nc2ccccc2c1=O)NCC1CCCO1` (stereo not shown), the “hERG current change (%, negative = inhibition) at 10uM” value is -1.72%.

For the molecule `Cc1cc(-n2c(=O)c(C#N)cc3c(=O)n4ccccc4nc32)no1`, the “hERG current change (%, negative = inhibition) at 10uM” value was -17%.

With `C=CCn1c(SCC(=O)Nc2ccc3c(c2)OCO3)nnc1-c1ccccc1`, the “hERG current change (%, negative = inhibition) at 10uM” value is on record as -34.7%.

`COc1ccc(C(c2nnnn2CCc2ccccc2)N2CCN(C3CCCC3)CC2)cc1OC.Cl` (stereo not shown): the “hERG current change (%, negative = inhibition) at 10uM” value is -64.3%.

For `Nc1ccccc1-c1nnc(SCc2ccccc2Cl)[nH]c1=O`, the “hERG current change (%, negative = inhibition) at 10uM” value is recorded as -0.313%.

As for `N#CC1=C(SCc2ccccc2)NC(=O)CC1c1ccco1` (stereo not shown), the “hERG current change (%, negative = inhibition) at 10uM” value is reported as 10.9%.

In the case of `c1ccc2c(c1)c1cccc3ccc4cccc2c4c31`, the “hERG current change (%, negative = inhibition) at 10uM” value is 16.4%.

As to `Cc1ccc2oc(=O)c3cc(C(=O)N4CCN(C(=O)c5ccco5)CC4)sc3c2c1`, the “hERG current change (%, negative = inhibition) at 10uM” value is -21.5%.

With `Cc1nn(C)c2ncc(C(N)=O)c(Oc3ccc(Cl)cc3)c12`, the “hERG current change (%, negative = inhibition) at 10uM” value was 7.24%.

In the case of `Cc1c(Cl)cccc1NC(=O)C1CCCN(S(C)(=O)=O)C1` (stereo not shown), the “hERG current change (%, negative = inhibition) at 10uM” value was 22%.

With `O=C(CSc1nc(-c2ccccc2)c(-c2ccccc2)o1)NC1CCS(=O)(=O)C1` (stereo not shown), the “hERG current change (%, negative = inhibition) at 10uM” value came to -27.1%.

Turning to `COC(=O)c1ccc(CSc2ccc3nnc(-c4ccccn4)n3n2)o1`, the “hERG current change (%, negative = inhibition) at 10uM” value was -62.8%.

On to `Cn1c(CCNC(=O)c2cccs2)nnc1SCC(=O)Nc1nc(-c2ccccc2)cs1`, for which the “hERG current change (%, negative = inhibition) at 10uM” value is -7.06%.

In the case of `CC(C)(C)C(=O)Nc1ccc(N=Nc2ccccc2)cc1`, the “hERG current change (%, negative = inhibition) at 10uM” value is reported as -0.305%.

As for `CC(C)CNC(=O)c1ccccc1SCC(=O)NC12CC3CC(CC(C3)C1)C2`, the “hERG current change (%, negative = inhibition) at 10uM” value is given as -5.62%.

Regarding `O=C(NCCS(=O)(=O)N1CCN(c2ccccc2)CC1)c1ccc(Br)o1`, the “hERG current change (%, negative = inhibition) at 10uM” value stood at -5.85%.

For `Cc1ccc(-c2cc(C(=O)NCCc3ccccn3)c3ccccc3n2)c(C)c1`, the “hERG current change (%, negative = inhibition) at 10uM” value is given as -51.1%.

Take `Cc1ccc(-c2noc(C3CCCN(C(=O)c4ccccc4)C3)n2)o1` (stereo not shown): the “hERG current change (%, negative = inhibition) at 10uM” value is reported as -13.1%.

With `CCCCNc1cc(C)nc(NCc2ccccc2)n1`, the “hERG current change (%, negative = inhibition) at 10uM” value is on record as -59%.

Regarding `O=C(c1cccc([N+](=O)[O-])c1)N1CCN(C(=O)c2ccco2)CC1`, the “hERG current change (%, negative = inhibition) at 10uM” value is -10.8%.

On to `CC(NC(=O)C(=O)N1CCOCC1)C(c1cccs1)N1CCN(c2ccccc2)CC1` (stereo not shown), for which the “hERG current change (%, negative = inhibition) at 10uM” value is 8.31%.

Regarding `COc1ccc([N+](=O)[O-])cc1N(CC(=O)N1CCN(Cc2ccccc2)CC1)S(C)(=O)=O`, the “hERG current change (%, negative = inhibition) at 10uM” value turned out to be 5.94%.

On to `Cc1ccc(Sc2ncccc2COC(=O)NC(C)C)cc1`, for which the “hERG current change (%, negative = inhibition) at 10uM” value is recorded as 4.99%.

For the molecule `CC(=O)c1ccc(-n2nncc2C)cc1`, the “hERG current change (%, negative = inhibition) at 10uM” value is given as 19.8%.

As to `CC(C)(O)C#Cc1ccc(C(=O)NCCc2ccc(S(N)(=O)=O)cc2)cc1`, the “hERG current change (%, negative = inhibition) at 10uM” value was 13.6%.

For the molecule `Cc1cc(C(=O)NCCC(c2ccccc2)c2ccccc2)c(C)o1`, the “hERG current change (%, negative = inhibition) at 10uM” value is reported as -17.5%.

Regarding `O=C(/C=C\Nc1ccc2c(c1)OCO2)c1cccs1`, the “hERG current change (%, negative = inhibition) at 10uM” value is reported as 17.6%.

`O=S(=O)(NCC(c1cccnc1)N1CCN(c2ccccc2)CC1)c1cc(F)ccc1F` (stereo not shown): the “hERG current change (%, negative = inhibition) at 10uM” value is given as -62.8%.

Turning to `O=C(CCC1CCCC1)NCc1cccs1`, the “hERG current change (%, negative = inhibition) at 10uM” value was determined as 13.9%.

`CCN(CC)CCn1c2c(c(SCC(=O)Nc3ccc4c(c3)OCO4)nc1=O)CCC2`: the “hERG current change (%, negative = inhibition) at 10uM” value is reported as -39.2%.

In the case of `Cc1ccn2c(=O)c(NC(=O)COc3ccccc3)c(C)nc2c1`, the “hERG current change (%, negative = inhibition) at 10uM” value was -56.9%.

Turning to `CCc1ccc2c(c1)cc(C)c1nnc(SCC(=O)Nc3cc(OC)c(OC)cc3C(=O)O)n12`, the “hERG current change (%, negative = inhibition) at 10uM” value turned out to be 5.98%.

As to `COc1ccc(-c2ccc(SCC(=O)c3ccccc3)nn2)cc1OC`, the “hERG current change (%, negative = inhibition) at 10uM” value was -15.7%.

Turning to `Nc1nc(COC(=O)C2CC(=O)N(Cc3ccccc3Cl)C2)nc(Nc2ccccc2)n1` (stereo not shown), the “hERG current change (%, negative = inhibition) at 10uM” value is listed as -55.6%.

As to `O=C1c2ccccc2C(=O)N1CCCCSc1nnc2ccccn12`, the “hERG current change (%, negative = inhibition) at 10uM” value came out at -22.7%.

In the case of `O=S(=O)(Nc1ccc2c(c1)nc1n2CCN(Cc2ccccc2)C1)c1ccc(F)cc1`, the “hERG current change (%, negative = inhibition) at 10uM” value is -50.4%.

In the case of `O=C(Nc1ccccc1C(F)(F)F)C1CCN(C(=O)c2cccs2)CC1`, the “hERG current change (%, negative = inhibition) at 10uM” value is 10.5%.

As for `CC(=O)n1cc([C@@H]2C=C(C(=O)N3CCN(Cc4ccc5c(c4)OCO5)CC3)O[C@H](OCc3ccc(CO)cc3)C2)c2ccccc21`, the “hERG current change (%, negative = inhibition) at 10uM” value is -17.5%.

With `O=[N+]([O-])c1cc(Br)c(O)c(/C=N/Nc2nnnn2-c2cccc3ccccc23)c1`, the “hERG current change (%, negative = inhibition) at 10uM” value was 0.778%.
